From PubChem BioAssay
Shown are actives, neighbours in structure and some others; about 1.6% of the full set was active somewhere.
KCNQ2 inh – KCNQ2 (rat) channel inhibition; O88943; CHO-K1 KCNQ2, FluxOR thallium flux, 20 min; stronger effect = lower value; B-score at 10 µM; 1.1% of 310,000 active;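 active = fluorescence ratio B-score at most minus 3 library SDs, with starting brightness B-score within 2 library SDs, cut at about -5.5 in these data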
KCNQ2 enhance – potentiators of rat KCNQ2 potassium channel | O88943 | CHO-K1 KCNQ2, FluxOR thallium flux fluorescence; stronger effect = higher value | B-score at 10 µM | AID 2239 | 0.54% of 310,000 active;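 active = fluorescence ratio B-score at least 3 SD of library B-scores, with initial fluorescence B-score within 3 of them, cut at about 5.3 in these data; same plate scores as AID 2156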;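 also: B-score of peak minus minimum over baseline fluorescence ratio after K+ and Tl+ stimulus; positive B-score means potentiation of KCNQ2 with more thallium influx and brighter signal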
Kir21 confirm – confirmation of mouse Kir2.1 potassium channel inhibitors | shares compounds with KCNQ2 enhance | Kir2.1-expressing cells, FluxOR thallium flux fluorescence; stronger effect = lower value | Tl flux remaining, % of negative control (stronger effect = lower value), % at 10 µM | 41% of 2,300 active;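 active = Primary-screen hit whose thallium flux fell at least 3 control SD below untreated wells in both duplicates, with normal baseline fluorescence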;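 also: 0% = blank wells without stimulus and 100% = stimulated no-compound controls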
Target sequence (P35561 whole entry, looked up): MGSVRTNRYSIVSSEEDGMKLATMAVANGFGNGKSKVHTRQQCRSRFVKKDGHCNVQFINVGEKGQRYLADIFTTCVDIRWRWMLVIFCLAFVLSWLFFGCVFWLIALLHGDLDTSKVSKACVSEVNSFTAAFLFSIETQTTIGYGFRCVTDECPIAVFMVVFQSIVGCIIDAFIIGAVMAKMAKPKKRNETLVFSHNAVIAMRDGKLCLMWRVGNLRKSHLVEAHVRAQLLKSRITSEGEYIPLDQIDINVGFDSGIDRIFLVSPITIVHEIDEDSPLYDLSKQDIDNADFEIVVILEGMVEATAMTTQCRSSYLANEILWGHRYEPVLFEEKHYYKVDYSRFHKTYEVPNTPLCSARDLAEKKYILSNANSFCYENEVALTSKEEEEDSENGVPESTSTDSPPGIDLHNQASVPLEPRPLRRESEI
HEK293 ctr – parental HEK293 activity in Kir2.1 inhibitor counter-screen | parental HEK293 cells, FluxOR thallium flux fluorescence; 0% = unstimulated blank wells | shares compounds with KCNQ2 enhance | AID 2105 | 19% of 2,300 active | FluxOR signal as % of negative control (100 = no effect), % at 10 µM;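 active = dye signal at least 3 control SD above or below untreated wells in both duplicates, raw fluorescence within 3, either direction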;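 also: percent is based on the flux ratio of peak minus minimum fluorescence over baseline F0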
CHO-K1 ctr – alters thallium flux in parental CHO-K1 cells, KCNQ2 counter-screen. 43% of 1,200 active. shares compounds with KCNQ2 enhance. AID 2282. activity increase over 3SD of controls, % at 10 µM. FluxOR thallium flux fluorescence; zero = vehicle mean+3SD, 100% = vehicle-minus-blank window;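 active = signal rise of at least 3 SD above the untreated control mean, in both duplicate wells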;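 also: counter screen of KCNQ2 potentiator hits so any rise reflects channel-independent effects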
KCNQ1 pot spec – selectivity of KCNQ2 potentiators: effect on human KCNQ1; shares compounds with KCNQ2 enhance; CHO KCNQ1 stable, FluxOR thallium flux fluorescence; beyond 3SD, as % of vehicle-control signal; activation over 3SD threshold, % at 10 µM; 28% of 1,200 active;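 active = fluorescence ratio rise of at least 3 SD of vehicle wells above their mean, in both replicate wells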;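 also: 0% = vehicle mean plus 3 SD and 100% = vehicle minus unstimulated blank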
KCNQ2 pot confirm – confirmation of rat KCNQ2 potassium channel potentiators; shares compounds with KCNQ2 enhance; CHO-KCNQ2 cells, FluxOR thallium flux fluorescence; 68% of 1,200 active; potentiation, less the hit threshold, % at 10 µM;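 active = fluorescence ratio rising 3 SD or more over the vehicle control mean in both replicates, plus primary screen hit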;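 also: peak minus minimum thallium fluorescence divided by baseline after K/Tl stimulus; 0% = vehicle mean plus 3 SD and 100% = vehicle minus unstimulated blank difference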
Kir2-1 sel – tests whether KCNQ2 potentiators also affect mouse Kir2.1; shares compounds with KCNQ2 enhance; HEK293 Kir2.1, FluxOR thallium flux fluorescence; 2% of 1,200 active; activity over 3SD threshold, % at 10 µM;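 active = fluorescence ratio rise of at least 3 SD above the vehicle-control mean, seen in both replicates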;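 also: 0% = vehicle mean plus 3 SD and 100% = vehicle minus no-stimulus blank window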
KCNQ2 W236L MoA – KCNQ2 potentiators acting on retigabine-insensitive rat KCNQ2 W236L mutant; 10% of 940 active; CHO KCNQ2-W236L, automated patch clamp current; current increase over 3SD of negative controls (%), stronger effect = higher value, % at 25 µM; shares compounds with KCNQ2 enhance;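 active = current increase at least 3 SD of the untreated controls above them in both duplicate recordings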
* hit, by the source's call; i = inactive; . = not tested or not shown.

SMILES | KCNQ2 inh | KCNQ2 enhance | others
N#Cc1c(N2CCOCC2)nc(N2CCCCC2)c2c1CCN(C1CCCCC1)C2 | i | 11* | Kir21 confirm=i;HEK293 ctr=i;CHO-K1 ctr=-16;KCNQ1 pot spec=10*;KCNQ2 pot confirm=16*;Kir2-1 sel=-22;KCNQ2 W236L MoA=i
CCCOc1ccc(OCCOCCN2CCc3ccccc3C2)cc1 | i | 0.21 | Kir21 confirm=60%*;HEK293 ctr=i
O=C(CC(NC(=O)c1ccccc1Cl)c1ccccc1)NCCc1ccc(Cl)cc1 (centres undefined) | i | .
O=C1CCCCN1CCC(=O)N1CCCC(Nc2ccccc2)C1 (centres undefined) | i | 1.5
O=C(NC(=S)N(CCO)Cc1ccccc1)c1ccc(F)cc1Cl | i | .
Cc1ccc(S(=O)(=O)N2CCN(c3ccccc3)CC2)c(C)c1 | i | .
O=C1C(Cc2c[nH]c3ccccc23)NC(=S)N1Cc1ccccc1 (centres undefined) | i | . | Kir21 confirm=48%*;HEK293 ctr=i
COc1ccc(CC(NC(C)=O)C(=O)NC2CCN(C(=O)C3CCCCC3)CC2)cc1OC (centres undefined) | i | 0.77
COCCNC(=O)/C(C#N)=C/c1cccc(/C=C(\C#N)C(=O)NCCOC)c1 | i | 9.3* | Kir21 confirm=i;HEK293 ctr=i;CHO-K1 ctr=-7;KCNQ1 pot spec=2.5*;KCNQ2 pot confirm=1.3*;Kir2-1 sel=-30;KCNQ2 W236L MoA=9.2%*
CCN(CC(=O)Nc1ccccc1C(F)(F)F)C(=O)c1cc(-c2cccs2)nn1-c1ccccc1 | i | .
O=C(OCc1ccc([N+](=O)[O-])cc1)c1ccc(N2CCCC2)c([N+](=O)[O-])c1 | i | .
COc1cccc(NC(=O)CSc2ccc3nnc(CCNC(=O)c4ccccc4)n3n2)c1 | i | .
O=C(NCC(=O)N1CCCC(C(F)(F)F)C1)c1ccc(Oc2ccccc2)cc1 (centres undefined) | i | 1.4
CC(CNC(=O)CCS(=O)(=O)c1ccc2c(c1)NC(=O)CO2)c1ccccc1 (centres undefined) | i | .
COc1ccccc1NNC(=O)c1cccnc1Oc1ccccc1 | i | 1
COc1cc(CN2CCC(n3nccc3NC(=O)c3ccccc3OC)CC2)ccc1F | i | 2.2
O=C(CN1CCN(C(=O)C2COc3ccccc3O2)CC1)Nc1ccc(F)cc1 (centres undefined) | i | .
CN[C@H]1CC[C@@H](c2ccc(Cl)c(Cl)c2)c2ccccc21 | i | . | Kir21 confirm=32%*;HEK293 ctr=i
O=C(CSc1nnc(-c2ccccn2)n1Cc1ccco1)c1ccc(Cl)cc1 | i | .
CCCCc1ccc(NC(=O)CC(C)=O)cc1 | i | 1
Nc1c(Cl)cc(-c2csc(N3CCCC3c3nc4cc(Cl)c(N5CCCCC5)cc4n3CCCO)n2)cc1Cl (centres undefined) | i | 20* | Kir21 confirm=i;HEK293 ctr=i;CHO-K1 ctr=-13;KCNQ1 pot spec=-50;KCNQ2 pot confirm=38*;Kir2-1 sel=-23;KCNQ2 W236L MoA=i
CN(c1ccc(Cl)cc1)c1cc(=O)n(C)c2ccccc12 | i | . | Kir21 confirm=i;HEK293 ctr=i
CCOC(=O)N1CCN(S(=O)(=O)c2cc(OCC(=O)NC3CCCCC3)c(C)cc2Cl)CC1 | i | 0.18
CC(C)(C)c1ccc(OCCC(=O)OCC(=O)N2c3ccccc3NC(=O)C2(C)C)cc1 | i | .
COc1ccccc1CCc1nnc(CCC(=O)NC(C)Cn2nc(C)cc2C)o1 (centres undefined) | i | 0.79
COc1cc(-c2cc(C(=O)Nc3ccc(S(N)(=O)=O)cc3)c3ccccc3n2)cc(OC)c1OC | i | .
O=C(Nc1ncccc1O)c1ccc2c(c1)OCCO2 | i | .
O=C(CC1SC(=Nc2ccccc2)N(CCc2ccccn2)C1=O)Nc1ccc(F)cc1 (centres undefined) | i | 0.03
O=c1c(-c2ccc(Cl)cc2)[n+]([O-])c2ccccc2n1O | i | 6.3* | Kir21 confirm=i;HEK293 ctr=220%*;CHO-K1 ctr=-12;KCNQ1 pot spec=-23;KCNQ2 pot confirm=-2;Kir2-1 sel=-43;KCNQ2 W236L MoA=i
